Assay results: PubChem BioAssay
“And” between values parts separate entries of the source, which are not always exact repeats. Equal entries are not always repeated. The source made the active and inactive calls.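 How the source made its calls, unless noted: active means normalized viability below 100% at a tested concentration; inactive means the rest.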

How the values were obtained:
[1] = Wnt pathway potentiators raising nuclear beta-catenin – imaging, WNT3A-conditioned medium, mouse C2C12, NPC library, primary screen (AID 1117326; in the data active means nuclear beta-catenin stimulation mostly above about 4.2%, no sharp cut-off; inactive means mostly below about 10%); conditions: stronger effect = higher value
[2] = stimulators of insulin release from INS-1E, primary screen, cell-based, 5 mM glucose, NPC library (AID 1117329;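 active means compound raises insulin release from rat beta cells at 5 mM glucose, no numeric limit stated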); conditions: rat INS-1E insulin secretion, at 10 µM, stronger effect = higher value
[3] = growth inhibition of GSK3B-pretreated HCT116 cells – cell-based, CellTiter-Glo, 0.2 to 20 µM (AID 1117336;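 active means compounds lowering colon cancer cell viability after pretreatment blocking the GSK3B kinase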); conditions: HCT116 viability after GSK3B inhibitor, at 20 µM, stronger effect = higher value
[4] = inhibition of endothelial tube formation, primary screen, imaging, VEGF stimulated, CD31 staining, tube area, NPC library (AID 1117340;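 active means compound that reduces growth-factor-driven endothelial tube area in a mixed cell culture, no cutoff stated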); conditions: VEGF-stimulated ADSC/ECFC co-culture, at 10 µM, stronger effect = higher value
[5] = GLP1 release stimulators, primary, NCI-H716, NPC library (AID 1117341;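 active means compound raises GLP1 secretion from the human gut endocrine cells, with no numeric limit stated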); conditions: NCI-H716 cells, at 10 µM, stronger effect = higher value
[6] = HCT116 colon cancer cell growth inhibition, primary screen, CellTiter-Glo luminescence, NPC library (AID 1117342;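 active means compounds that lower survival of HCT116 colon cancer cells in the luminescence readout, no numeric limit stated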); conditions: at 20 µM (top of the series)
[7] = reduced SW480 viability measured with CellTiter-Glo, NPC library, primary (AID 1117343;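 active means compounds that lower viability of the colon cancer cells in the luminescence readout, with no numeric limit stated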); conditions: CellTiter-Glo luminescence; at 20 µM (top of the series) unless noted
[8] = NPC library primary testing for decreased DLD-1 cell viability via CellTiter-Glo (AID 1117346;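 active means compounds that lower survival of DLD-1 colon cancer cells in the luminescence readout, no cutoff given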); conditions: DLD-1 viability, CellTiter-Glo luminescence; at 20 µM (top of the series)
[9] = EMT-state selective cytotoxicity in co-culture – imaging, PC-3E GFP, TEM4-18 mCherry, primary screen (AID 1345086;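 active means compounds killing one labelled cell type while sparing the other, by normalised counts and ratio limits, not self-fluorescent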;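 on all read-outs here: cells exposed to compound for 72 h before imaging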;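 on red/green cell ratio (normalised): normalised mesenchymal count divided by normalised epithelial count so high means epithelial killing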); conditions: PC-3E GFP / TEM4-18 mCherry co-culture, imaging cell counts, at 1 µM; for red/green cell ratio (normalised): actives lie on both sides, counts scaled to control wells, 1 = unselective
[10] = viability loss with induced miR-34 in A549 – imaging, A549 dox-inducible miR-34, nuclei and caspase counts, primary screen (AID 1347080;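 active means compounds whose cell count with miR-34 switched on is under 0.7 times the count with it off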); conditions: A549 miR-34 inducible, Hoechst nuclei count, 48 h
[11] = MELAS cybrid and Rieske KO viability enhancers – cell-based, MELAS cybrids, Rieske KO mouse fibroblasts, CellTiter-Glo, primary screen (AID 1508586;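 active means mean z-score across replicates of 1.96 or higher in either the MELAS or the Rieske mutant cell line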;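 further: z relative to plate mean and SD of compound and empty wells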); conditions: low glucose
[12] = drug combination growth inhibition, ovarian cancer – cell-based, oncology-focused library, rucaparib conditional, profiling panel (AID 1508598); conditions: patient-derived ovarian cancer cells, CellTiter-Glo viability, 144 h, stronger effect = lower value
[13] = compounds altering viability of human ES cells (AID 493140; call rule not given here;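 further: cells exposed to compounds for four days before counting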); conditions: human embryonic stem cell survival screen; stronger effect = higher value
[14] = P. berghei load reduction in hepatocytes – cell-based, HepG2, luciferase luminescence, HepG2 viability, primary screen (AID 624349; in the data active means parasite load remaining mostly below about 12%, no sharp cut-off; inactive means mostly above about 10%;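 further: 100% = mean of DMSO negative control wells on the same plate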); conditions: P. berghei liver stage in HepG2, luciferase luminescence, concentration not given here; parasite load remaining: stronger effect = lower value; viability: measured here: HepG2 viability without parasites
[15] = target: NAD(+) hydrolase SARM1 (Homo sapiens) (UniProt Q6SZW1); experiment: blocking NAD cleavage by SARM1 SAM-TIR – cell lysate, NAD-Glo luminescence (AID 1508614;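 active means compound whose remaining NAD level is above about 45 nM, limit read from the data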); conditions: SAM-TIR HEK293T lysate NADase, at 1 µM, stronger effect = higher value
[16] = growth inhibition, single agent or in combination, cell-based, chromothripsis tumors, cisplatin or BGB combos (AID 1671449; in the data active means inhibition above about 80%;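 further: cells exposed for 96 hours; 0% = vehicle DMSO and 100% = killing by high DMSO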); conditions: LFS_MB_P medulloblastoma cells
[17] = growth inhibition, single agent and combos, cell-based, chromothripsis tumors, cisplatin or BGB combos (AID 1671450; in the data active means inhibition above about 80%;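 further: cells exposed to compound for four days; 0% = vehicle DMSO and 100% = cell killing by high DMSO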); conditions: HDN33 neuroblastoma cells, stronger effect = higher value
[18] = growth inhibition, single agents and combos, ICB984, cell-based, cisplatin or BGB combos, synergistic combos for chromothripsis tumors (AID 1671451; call rule not given here;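 further: cells exposed for 96 hours before readout; 0% = vehicle DMSO and 100% = killing by high DMSO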); conditions: ICB984 medulloblastoma cells, drug combinations, stronger effect = higher value
[19] = growth inhibition, single agents and combos, HTB85, cell-based, BGB or cisplatin IC20 combos, synergistic combos for chromothripsis tumors (AID 1671453; in the data active means inhibition above about 80%;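 further: cells exposed for 96 hours before readout; 0% = vehicle DMSO and 100% = high DMSO killing control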); conditions: HTB85 osteosarcoma cells, drug combinations, stronger effect = higher value
[20] = growth inhibition, MDA-MB-436, cell-based, BGB or cisplatin combos, synergistic combos for chromothripsis tumors (AID 1671458; call rule not given here;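 further: cells exposed for 96 hours; 0% = vehicle DMSO and 100% = killing by high DMSO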); conditions: MDA-MB-436 breast carcinoma growth inhibition, drug combinations, stronger effect = higher value
[21] = measured here: epithelial PC-3E GFP cell survival
[22] = measured here: mesenchymal TEM4-18 mCherry cell survival
[23] = MELAS cybrid survival, CellTiter-Glo 48 h, stronger effect = higher value
[24] = Rieske KO mouse fibroblast survival, CellTiter-Glo 72 h

Sequence of NAD(+) hydrolase SARM1 (Homo sapiens) (Q6SZW1 whole entry, looked up): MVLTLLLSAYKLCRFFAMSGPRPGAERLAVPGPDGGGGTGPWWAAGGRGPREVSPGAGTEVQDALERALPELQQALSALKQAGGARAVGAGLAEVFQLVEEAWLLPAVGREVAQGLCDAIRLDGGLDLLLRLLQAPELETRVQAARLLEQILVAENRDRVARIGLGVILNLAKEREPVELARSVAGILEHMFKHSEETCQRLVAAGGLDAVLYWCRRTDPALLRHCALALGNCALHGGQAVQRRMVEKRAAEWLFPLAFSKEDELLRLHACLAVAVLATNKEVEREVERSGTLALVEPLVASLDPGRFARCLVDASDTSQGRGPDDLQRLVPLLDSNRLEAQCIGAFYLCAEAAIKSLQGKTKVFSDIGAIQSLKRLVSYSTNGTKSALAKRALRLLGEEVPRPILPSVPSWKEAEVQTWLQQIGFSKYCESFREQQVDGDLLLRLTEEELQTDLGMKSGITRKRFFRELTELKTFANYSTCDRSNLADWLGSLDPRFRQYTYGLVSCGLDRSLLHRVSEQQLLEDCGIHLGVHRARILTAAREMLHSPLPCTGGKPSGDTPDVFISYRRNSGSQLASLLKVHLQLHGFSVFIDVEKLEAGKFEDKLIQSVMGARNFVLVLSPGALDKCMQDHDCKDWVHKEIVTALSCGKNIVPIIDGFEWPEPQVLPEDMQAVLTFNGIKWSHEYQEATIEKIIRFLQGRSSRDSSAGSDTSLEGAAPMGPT

COc1cc2ncnc(Nc3ccc(F)c(Cl)c3)c2cc1OCCCN1CCOCC1
nuclear beta-catenin stimulation ([1]; at 10 µM): 78.2% (active) | nuclear beta-catenin stimulation ([1]; stimulation, at 2 µM): 2.5% | insulin secretion stimulation [2]: 0.7% (inactive) | viability decrease [3]: 44.5% (inactive) | tube area decrease [4]: 65.5% (active) | GLP1 secretion stimulation [5]: -2.9% (inactive) | inhibition of viability [6]: 98.7% (active) | viability decrease (inhibition) [7]: 101% (active) | viability decrease (inhibition) [8]: 98.1% (active) | red/green cell ratio (normalised) [9]: 1.15 (inactive) | normalised cell number [9, 21]: 0.79 | normalised cell number [9, 22]: 0.91 | fold change ([10]; stronger effect = lower value, cell number ratio, induced over uninduced): 0.786 (inactive) and 0.938 (inactive) and 0.793 (inactive) | fold change ([10]; measured here: relative caspase fold change +Dox/-Dox): 1.64 and 1.38 and 1.39 | cell count ([10]; measured here: total cells with miR-34 induction, stronger effect = lower value): 4800 and 6990 and 6580 | cell count ([10]; measured here: total cells without miR-34 induction): 6110 and 7460 and 8300 | z-score [11, 23]: -0.609 (inactive) and 0.334 and 0.781 (inactive) | z-score [11, 24]: -0.845 and 2.09 and 1.88 | viability ([12]; at 0.000305 µM, OCI-C5x cells, with rucaparib 10 µM, 100% = cells with rucaparib alone): 94.6% (active) | viability ([12]; at 0.000305 µM, OCI-C5x cells, without rucaparib): 94.5% (active) | viability ([12]; at 0.000305 µM, OCI-P5x cells, with rucaparib 20 µM, 100% = cells with rucaparib alone): 100% (inactive) | viability ([12]; at 0.000305 µM, OCI-P5x cells, without rucaparib): 100% (inactive) | viability ([12]; at 0.00122 µM, OCI-C5x cells, with rucaparib 10 µM, 100% = cells with rucaparib alone): 98.1% (active) | viability ([12]; at 0.00122 µM, OCI-C5x cells, without rucaparib): 93.8% (active) | viability ([12]; at 0.00122 µM, OCI-P5x cells, with rucaparib 20 µM, 100% = cells with rucaparib alone): 106% (inactive) | viability ([12]; at 0.00122 µM, OCI-P5x cells, without rucaparib): 100% (inactive) | viability ([12]; at 0.00488 µM, OCI-C5x cells, with rucaparib 10 µM, 100% = cells with rucaparib alone): 95.1% (active) | viability ([12]; at 0.00488 µM, OCI-C5x cells, without rucaparib): 102% (inactive) | viability ([12]; at 0.00488 µM, OCI-P5x cells, with rucaparib 20 µM, 100% = cells with rucaparib alone): 95.6% (active) | viability ([12]; at 0.00488 µM, OCI-P5x cells, without rucaparib): 100% (inactive) | viability ([12]; at 0.0195 µM, OCI-C5x cells, with rucaparib 10 µM, 100% = cells with rucaparib alone): 109% (inactive) | viability ([12]; at 0.0195 µM, OCI-C5x cells, without rucaparib): 98% (active) | viability ([12]; at 0.0195 µM, OCI-P5x cells, with rucaparib 20 µM, 100% = cells with rucaparib alone): 98.7% (active) | viability ([12]; at 0.0195 µM, OCI-P5x cells, without rucaparib): 96.3% (active) | viability ([12]; at 0.0781 µM, OCI-C5x cells, with rucaparib 10 µM, 100% = cells with rucaparib alone): 101% (inactive) | viability ([12]; at 0.0781 µM, OCI-C5x cells, without rucaparib): 92% (active) | viability ([12]; at 0.0781 µM, OCI-P5x cells, with rucaparib 20 µM, 100% = cells with rucaparib alone): 98.6% (active) | viability ([12]; at 0.0781 µM, OCI-P5x cells, without rucaparib): 100% (active) | viability ([12]; at 0.313 µM, OCI-C5x cells, with rucaparib 10 µM, 100% = cells with rucaparib alone): 101% (inactive) | viability ([12]; at 0.313 µM, OCI-C5x cells, without rucaparib): 99.7% (active) | viability ([12]; at 0.313 µM, OCI-P5x cells, with rucaparib 20 µM, 100% = cells with rucaparib alone): 88.2% (active) | viability ([12]; at 0.313 µM, OCI-P5x cells, without rucaparib): 101% (inactive) | viability ([12]; at 1.25 µM, OCI-C5x cells, with rucaparib 10 µM, 100% = cells with rucaparib alone): 103% (inactive) | viability ([12]; at 1.25 µM, OCI-C5x cells, without rucaparib): 94.5% (active) | viability ([12]; at 1.25 µM, OCI-P5x cells, with rucaparib 20 µM, 100% = cells with rucaparib alone): 98.4% (active) | viability ([12]; at 1.25 µM, OCI-P5x cells, without rucaparib): 97.2% (active) | viability ([12]; at 5 µM, OCI-C5x cells, with rucaparib 10 µM, 100% = cells with rucaparib alone): 56.7% (active) | viability ([12]; at 5 µM, OCI-C5x cells, without rucaparib): 72% (active) | viability ([12]; at 5 µM, OCI-P5x cells, with rucaparib 20 µM, 100% = cells with rucaparib alone): 86.8% (active) | viability ([12]; at 5 µM, OCI-P5x cells, without rucaparib): 99.3% (active)

N=C(N=C(N)N)N1CCOCC1
survival [13]: 19.5 (inactive) | parasite load remaining [14]: 19.9% (inactive) and 108% (inactive) and 72.1% (inactive) | viability [14]: 51% and 98% and 255% | nuclear beta-catenin stimulation ([1]; at 10 µM): 1.2% (inactive) | nuclear beta-catenin stimulation ([1]; stimulation, at 2 µM): 1.4% | insulin secretion stimulation [2]: -2.5% (inactive) | viability decrease [3]: -5.75% (inactive) | tube area decrease [4]: 4.5% (inactive) | GLP1 secretion stimulation [5]: 1.9% (inactive) | inhibition of viability [6]: 14.6% (inactive) | viability decrease (inhibition) [7]: 34.4% (inactive) | viability decrease (inhibition) [8]: 4.15% (inactive) | red/green cell ratio (normalised) [9]: 0.95 (inactive) | normalised cell number [9, 21]: 0.9 | normalised cell number [9, 22]: 0.86 | z-score [11, 23]: -0.354 (inactive) and -0.415 (inactive) and 0.363 (inactive) | z-score [11, 24]: 0.794 and 0.165 and 0.626 | remaining NAD [15]: 10 nM (inactive) | inhibition ([16]; at 0.5 µM, stronger effect = higher value): 0.66% (inactive) | inhibition ([16]; measured here: combination with BGB IC20, at 0.005 µM): 31.7% | inhibition ([16]; measured here: combination with BGB IC40, at 0.005 µM): -13.4% | inhibition ([16]; measured here: combination with BGB IC40, at 0.05 µM): -9.47% | inhibition ([16]; measured here: combination with cisplatin, at 0.5 µM, stronger effect = higher value): 66.2% | inhibition ([16]; measured here: combination with cisplatin, at 5 µM, stronger effect = higher value): -1.14% | inhibition ([17]; BGB combo, at 5 µM): 12.3% | inhibition ([17]; at 0.5 µM): -2.43% (inactive) | inhibition ([17]; cisplatin combo, at 5 µM): 9.3% | inhibition ([17]; measured here: with BGB IC20 combination, at 0.5 µM): -2.61% | inhibition ([17]; measured here: with cisplatin IC20 combination, at 0.5 µM): -1.22% | inhibition ([17]; single agent, at 5 µM): 6.99% | inhibition ([18]; BGB IC20 combo, at 0.005 µM): 3.73% | inhibition ([18]; BGB IC40 combo, at 0.005 µM): -7.45% | inhibition ([18]; BGB IC40 combo, at 0.05 µM): -3.82% | inhibition ([18]; at 0.5 µM): -14.1% (inactive) | inhibition ([18]; cisplatin combo, at 0.05 µM): -6.72% | inhibition ([18]; cisplatin combo, at 0.5 µM): -17.9% | inhibition ([18]; cisplatin combo, at 5 µM): -29% | inhibition ([18]; measured here: 5 uM single agent, at 5 µM): -1.94% | inhibition ([19]; at 0.5 µM): -5.39% (inactive) | inhibition ([19]; measured here: with BGB IC20, at 0.5 µM): 1.31% | inhibition ([19]; measured here: with BGB IC20, at 5 µM): -31% | inhibition ([19]; measured here: with cisplatin IC20, at 0.5 µM): -27.9% | inhibition ([19]; measured here: with cisplatin IC20, at 5 µM): -17.8% | inhibition ([19]; single agent, at 5 µM): -7.35% | inhibition ([20]; at 0.5 µM): -3.31% (inactive) | inhibition ([20]; measured here: BGB combination, at 0.5 µM): -4.36% | inhibition ([20]; measured here: BGB combination, at 5 µM): -6.45% | inhibition ([20]; measured here: cisplatin combination, at 0.5 µM): -3.15% | inhibition ([20]; measured here: cisplatin combination, at 5 µM): -8.98%
